# Measurements as given in PubChem BioAssay AID1159580 (chemical genetic matrix, 2015).
# The whole screen tested about 5,500 compounds, of which about 2,000 (36%) were called active. Not shown: some 18% with an inconclusive outcome. Some of the results follow. Values without a mark were called inactive. Cut-off read from the data, not from the text of the source: active = normalized growth mostly below about 0.91 (no sharp cut-off); inconclusive = no clear call, values can overlap the other calls; inactive = mostly above about 0.92.
# Assay: chemical genetic growth profiling, strain panel (AID 1159580);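 note: tested at 20 µM; growth read once vehicle control cultures reached saturation at 30 °C; 1 = growth at the plate median or of vehicle wells; lower values mean less growth of the strain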
# Conditions: growth OD
compound,measurement,setting,value
O=C1OCCN1/N=C\c1ccc([N+](=O)[O-])o1,normalized growth,"S. cerevisiae deletion strains, locus YJR075W, strain HOC1, hits give low values",0.981
same,normalized growth,"S. cerevisiae deletion strains, locus YKL009W, strain mrt4, hits give low values",0.915
same,normalized growth,"S. cerevisiae deletion strains, locus YKL068W, hits give low values",0.999
same,normalized growth,"S. cerevisiae deletion strains, locus YKL085W, strain MDH1 (second series), hits give low values",0.99
same,normalized growth,"S. cerevisiae deletion strains, locus YKL085W, strain MDH1, hits give low values",0.99
same,normalized growth,"S. cerevisiae deletion strains, locus YKL160W, strain elf1, hits give low values",0.984
same,normalized growth,"S. cerevisiae deletion strains, locus YKR001C, strain vps1, hits give low values",0.938
same,normalized growth,"S. cerevisiae deletion strains, locus YKR026C, strain gcn3, hits give low values",1
same,normalized growth,"S. cerevisiae deletion strains, locus YKR091W, strain srl3, hits give low values",0.997
same,normalized growth,"S. cerevisiae deletion strains, locus YLL001W, strain dnm1, hits give low values",0.978
same,normalized growth,"S. cerevisiae deletion strains, locus YLL026W, hits give low values",0.988
same,normalized growth,"S. cerevisiae deletion strains, locus YLL041C, strain sdh2, hits give low values",1
same,normalized growth,"S. cerevisiae deletion strains, locus YLR027C, strain aat2, hits give low values",0.955
same,normalized growth,"S. cerevisiae deletion strains, locus YLR039C, strain RIC1, hits give low values",0.657 (active)
same,normalized growth,"S. cerevisiae deletion strains, locus YLR058C, strain SHM2, hits give low values",0.967
same,normalized growth,"S. cerevisiae deletion strains, locus YLR102C, strain apc9, hits give low values",0.988
same,normalized growth,"S. cerevisiae deletion strains, locus YLR113W, strain HOG1, hits give low values",0.869
same,normalized growth,"S. cerevisiae deletion strains, locus YLR221C, strain rsa3, hits give low values",0.975
same,normalized growth,"S. cerevisiae deletion strains, locus YLR258W, strain gsy2, hits give low values",0.976
same,normalized growth,"S. cerevisiae deletion strains, locus YLR262C, strain YPT6 (second series), hits give low values",0.888
same,normalized growth,"S. cerevisiae deletion strains, locus YLR262C, strain YPT6, hits give low values",0.683
same,normalized growth,"S. cerevisiae deletion strains, locus YLR268W, strain sec22, hits give low values",0.831 (active)
same,normalized growth,"S. cerevisiae deletion strains, locus YLR320W, strain mms22, hits give low values",0.956
same,normalized growth,"S. cerevisiae deletion strains, locus YLR330W, strain CHS5, hits give low values",1
same,normalized growth,"S. cerevisiae deletion strains, locus YLR342W, strain FKS1 (second series), hits give low values",0.943
same,normalized growth,"S. cerevisiae deletion strains, locus YLR342W, strain FKS1, hits give low values",1
same,normalized growth,"S. cerevisiae deletion strains, locus YLR357W, strain rsc2, hits give low values",1.03
same,normalized growth,"S. cerevisiae deletion strains, locus YLR370C, strain arc18, hits give low values",0.942
same,normalized growth,"S. cerevisiae deletion strains, locus YLR371W, strain rom2, hits give low values",0.99
same,normalized growth,"S. cerevisiae deletion strains, locus YLR384C, strain iki3, hits give low values",1
same,normalized growth,"S. cerevisiae deletion strains, locus YLR418C, strain cdc73, hits give low values",0.847
same,normalized growth,"S. cerevisiae deletion strains, locus YML016C, strain PPZ1, hits give low values",0.987
same,normalized growth,"S. cerevisiae deletion strains, locus YML032C, strain rad52, hits give low values",0.494 (active)
same,normalized growth,"S. cerevisiae deletion strains, locus YML120C, strain ndi1, hits give low values",0.965
same,normalized growth,"S. cerevisiae deletion strains, locus YML124C, strain tub3, hits give low values",1.01
same,normalized growth,"S. cerevisiae deletion strains, locus YMR058W, strain fet3, hits give low values",0.79 (active)
same,normalized growth,"S. cerevisiae deletion strains, locus YMR078C, strain ctf18, hits give low values",0.976
same,normalized growth,"S. cerevisiae deletion strains, locus YMR125W, strain sto1, hits give low values",0.93
same,normalized growth,"S. cerevisiae deletion strains, locus YMR129W, hits give low values",1
same,normalized growth,"S. cerevisiae deletion strains, locus YMR205C, strain PFK2, hits give low values",1.02
same,normalized growth,"S. cerevisiae deletion strains, locus YMR223W, strain ubp8, hits give low values",0.91
same,normalized growth,"S. cerevisiae deletion strains, locus YMR231W, strain pep5, hits give low values",0.998
same,normalized growth,"S. cerevisiae deletion strains, locus YMR307W, strain GAS1, hits give low values",0.761
same,normalized growth,"S. cerevisiae deletion strains, locus YNL067W, strain RPL9B, hits give low values",0.97
same,normalized growth,"S. cerevisiae deletion strains, locus YNL071W, strain lat1, hits give low values",0.997
same,normalized growth,"S. cerevisiae deletion strains, locus YNL128W, strain TEP1, hits give low values",0.997
same,normalized growth,"S. cerevisiae deletion strains, locus YNL153C, strain GIM3, hits give low values",0.842 (active)
same,normalized growth,"S. cerevisiae deletion strains, locus YNL183C, strain NPR1, hits give low values",0.848
same,normalized growth,"S. cerevisiae deletion strains, locus YNL209W, strain ssb2, hits give low values",0.979
same,normalized growth,"S. cerevisiae deletion strains, locus YNL233W, strain BNI4, hits give low values",0.987
same,normalized growth,"S. cerevisiae deletion strains, locus YNL248C, strain rpa49, hits give low values",0.84 (active)
same,normalized growth,"S. cerevisiae deletion strains, locus YNL250W, strain rad50, hits give low values",0.713 (active)
same,normalized growth,"S. cerevisiae deletion strains, locus YNL271C, strain bni1, hits give low values",0.978
same,normalized growth,"S. cerevisiae deletion strains, locus YNL298W, strain CLA4, hits give low values",0.95
same,normalized growth,"S. cerevisiae deletion strains, locus YNL307C, strain MCK1, hits give low values",0.955
same,normalized growth,"S. cerevisiae deletion strains, locus YNL322C, strain KRE1 (second series), hits give low values",0.992
same,normalized growth,"S. cerevisiae deletion strains, locus YNL322C, strain KRE1, hits give low values",0.999
same,normalized growth,"S. cerevisiae deletion strains, locus YNR049C, strain mso1, hits give low values",1.02
same,normalized growth,"S. cerevisiae deletion strains, locus YNR052C, strain pop2, hits give low values",0.899 (active)
same,normalized growth,"S. cerevisiae deletion strains, locus YOL006C, strain TOP1, hits give low values",0.891
same,normalized growth,"S. cerevisiae deletion strains, locus YOL012C, strain htz1",1.16
same,normalized growth,"S. cerevisiae deletion strains, locus YOL147C, strain pex11, hits give low values",0.991
same,normalized growth,"S. cerevisiae deletion strains, locus YOR001W, strain rrp6, hits give low values",0.904
same,normalized growth,"S. cerevisiae deletion strains, locus YOR061W, strain CKA2, hits give low values",0.988
same,normalized growth,"S. cerevisiae deletion strains, locus YOR069W, strain VPS5, hits give low values",0.992
same,normalized growth,"S. cerevisiae deletion strains, locus YOR070C, strain gyp1, hits give low values",1.01
same,normalized growth,"S. cerevisiae deletion strains, locus YOR080W, strain dia2, hits give low values",0.986
same,normalized growth,"S. cerevisiae deletion strains, locus YOR083W, strain WHI5, hits give low values",0.962
same,normalized growth,"S. cerevisiae deletion strains, locus YOR106W, strain vam3, hits give low values",0.938
same,normalized growth,"S. cerevisiae deletion strains, locus YOR136W, strain idh2, hits give low values",0.959
same,normalized growth,"S. cerevisiae deletion strains, locus YOR144C, strain elg1, hits give low values",0.969
same,normalized growth,"S. cerevisiae deletion strains, locus YOR184W, strain ser1, hits give low values",0.862 (active)
same,normalized growth,"S. cerevisiae deletion strains, locus YOR231W, strain MKK1, hits give low values",0.777 (active)
same,normalized growth,"S. cerevisiae deletion strains, locus YOR265W, strain rbl2, hits give low values",0.997
same,normalized growth,"S. cerevisiae deletion strains, locus YOR270C, strain vph1, hits give low values",0.92
same,normalized growth,"S. cerevisiae deletion strains, locus YOR290C, strain snf2, hits give low values",0.912
same,normalized growth,"S. cerevisiae deletion strains, locus YOR316C, strain cot1, hits give low values",0.999
same,normalized growth,"S. cerevisiae deletion strains, locus YPL051W, strain arl3, hits give low values",0.943
same,normalized growth,"S. cerevisiae deletion strains, locus YPL055C, strain LGE1, hits give low values",0.882
same,normalized growth,"S. cerevisiae deletion strains, locus YPL078C, strain atp4, hits give low values",0.932
same,normalized growth,"S. cerevisiae deletion strains, locus YPL106C, strain sse1, hits give low values",0.889
same,normalized growth,"S. cerevisiae deletion strains, locus YPL240C, strain hsp82, hits give low values",1.01
same,normalized growth,"S. cerevisiae deletion strains, locus YPL241C, strain CIN2, hits give low values",0.988
same,normalized growth,"S. cerevisiae deletion strains, locus YPL256C, strain CLN2, hits give low values",0.909
same,normalized growth,"S. cerevisiae deletion strains, locus YPR119W, strain clb2, hits give low values",0.989
same,normalized growth,"S. cerevisiae deletion strains, locus YPR141C, strain kar3, hits give low values",0.993
same,normalized growth,"S. cerevisiae deletion strains, locus YPR163C, strain tif3, hits give low values",0.993
same,normalized growth,"S. cerevisiae deletion strains, locus YPR167C, strain met16, hits give low values",0.986
same,normalized growth,"S. cerevisiae deletion strains, strain wtn01, hits give low values",0.87 (active)
same,normalized growth,"S. cerevisiae strains, strain wild type, hits give low values",0.99
